# Experimental data reported in ChEMBL document CHEMBL3988442, “University of Dundee, Small-Polar-MMV Screening Library” (2021).
# In all, about 48,000 compounds went through this assay and about 13,000 (27%) showed an effect of 50% or more. Some of the results follow.
# System: Wolbachia pipientis
# Experiment: Anti-Wolbachia Cell-Based Screen
# Assay type: functional
# Design: scale not given: in the data most compounds retested in dose-response had high values
# Details: 5 µM
row,SMILES,Percent Effect [%]
1,C1CCC(N2CCCN(c3nc(C4CC4)no3)CC2)C1,19.76
2,O=C(c1cscn1)N1C[C@H](OCc2cccnc2)[C@H]2COC[C@H]21,102.7
3,Cc1nsc(NC2CCOC3(CCCCC3)C2)n1 (stereo not drawn),-0.6251
4,COCCN1CCCC(c2ncc(C(=O)N3CCOCC3)c(C)n2)C1 (stereo not drawn),169
5,Cc1ncsc1CCCn1ccnc1-c1cc2n(n1)CCCNC2,-0.1089
6,CC(NC(=O)NC1CCN(Cc2ccncc2)CC1)c1ccc(F)cc1 (stereo not drawn),24.84
7,F[C@@H]1CN(Cc2nccs2)C[C@@H]1OCc1nc2cnccc2[nH]1,1.083
8,NC(=O)C1CCN(CCc2ccc(NCc3cccnc3)cc2)CC1,-10.11
9,Cc1cccc(N2CC3(CCN(Cc4nccn4C)C3)CC2=O)c1.O=C(O)C(F)(F)F (stereo not drawn),3.528
10,OCc1nnc2n1CCN(c1cnccn1)C2,108
11,O=C(O)c1ccc(CN2CCCC(Cc3ccn[nH]3)C2)cc1 (stereo not drawn),99.33
12,CC1(C(N)=O)CN(CC2CCOCC2)CCO1 (stereo not drawn),88.24
13,CN1CCC2(CCCN(c3nccc(C(F)(F)F)n3)C2)CC1.O=C(O)C(F)(F)F,-32.78
14,O=C(CN1CC(n2cccn2)C1)NCC1(c2ccccc2)CCC1,14.59
15,CC(C)(C)c1ccc(C2(C(=O)NCCCS(C)(=O)=O)CC2)cc1,-6.927
16,Cc1ccsc1CN1CCC(c2cc(C(C)C)n[nH]2)CC1,15.3
17,Cc1cc(NC(=O)N2CCOCC2)nn1-c1ccccc1Cl,-5.01
18,CCn1nnnc1-c1cccc(NC(=O)CCc2cnn(C)c2)c1,-3.137
19,COCCOCC(=O)Nc1cccc(CN(C)C(C)=O)c1,3.065
20,CCN1CCn2c(C)cnc2C12CCN(C(=O)N(C)C)CC2.O=C(O)C(F)(F)F.O=C(O)C(F)(F)F,107
21,CN1CCC(N[C@@H]2CO[C@H](CNC(=O)C3CCCC3)[C@H]2O)CC1,-10.26
22,O=C(c1cccc(S(=O)(=O)NCCc2nccs2)c1)N1CCOCC1,-12.77
23,COc1ccccc1S(=O)(=O)N1CCC2(CC1)[C@H](O)C[C@@H]2O,-0.7897
24,O=C(c1cnccn1)N1CCc2onc(CN3CCCC3)c2C1,10.5
25,Cc1nn(CC(=O)N2CCCCC2Cn2cccn2)c(C)c1Cl (stereo not drawn),-2.313
26,CC(C)C(=O)N1CCC2(CN(CC3CCCC3)C2)C1.O=C(O)C(F)(F)F,-3.433
27,CC(C)C(Sc1nnnn1-c1ccccc1)C(=O)NCc1cccnc1 (stereo not drawn),-6.711
28,O=C(N[C@@H]1CN(Cc2ccc(F)c(F)c2)C[C@H]1O)c1cscn1,124.1
